Only some compounds are listed: those with a hit (about 7.8% of all), similar ones and a draw of the others.
Cav32 inh – blocks human Cav3.2 T-type calcium channel | O95180 | Cav3.2-expressing cells, Fluo-4 calcium fluorescence FDSS; hits give low values | B-score at 10 µM | 4% of 100,000 active;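 active = single-dose well whose peak fluorescence ratio is a statistical outlier from its plate by either plate-standardised score or position-corrected B-score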
PostGolgi yeast – growth inhibition of a yeast mutant, post-Golgi transport screen. inhibition, % at 10 µM. 0.9% of 98,000 active. post-Golgi transport phenotypic cell assay;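 note: yeast cells grown in 1536-well plates; yeast grown about 18 h at 30C before absorbance read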
sEH act – activators of human soluble epoxide hydrolase; activation, % at 2 µM; 0.04% of 91,000 active; P34913; purified human sEH enzymatic activity, activator screen; in the data active = activation above about 37%
Target sequence (P34913 whole entry, looked up): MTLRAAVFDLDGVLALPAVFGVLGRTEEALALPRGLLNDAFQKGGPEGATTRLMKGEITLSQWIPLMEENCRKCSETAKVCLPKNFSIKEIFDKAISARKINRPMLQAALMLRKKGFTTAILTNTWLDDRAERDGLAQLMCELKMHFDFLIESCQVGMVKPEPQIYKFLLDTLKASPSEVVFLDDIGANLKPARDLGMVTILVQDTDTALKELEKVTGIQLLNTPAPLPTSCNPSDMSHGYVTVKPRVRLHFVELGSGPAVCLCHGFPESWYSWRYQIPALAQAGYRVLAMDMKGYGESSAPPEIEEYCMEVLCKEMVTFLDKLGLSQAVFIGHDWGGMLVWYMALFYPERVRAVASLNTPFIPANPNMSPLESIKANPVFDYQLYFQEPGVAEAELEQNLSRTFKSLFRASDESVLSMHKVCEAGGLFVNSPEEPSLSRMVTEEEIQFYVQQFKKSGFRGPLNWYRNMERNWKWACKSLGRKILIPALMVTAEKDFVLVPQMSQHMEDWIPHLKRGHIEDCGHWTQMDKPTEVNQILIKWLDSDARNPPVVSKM
PostGolgi ctrl – growth of the yeast control strain, post-Golgi counter-screen | efflux-deficient yeast background strain, growth absorbance A615, 16 h | inhibition, % at 10 µM | 5% of 98,000 active | AID 738
sEH inh – blocks human soluble epoxide hydrolase activity. inhibition, % at 2 µM. 0.34% of 91,000 active. P34913. recombinant human sEH enzymatic activity assay; in the data active = inhibition above about 80%
* = called active by the depositor; · = not tested or not shown. Cut-off read from the data, not from the text of the source, unless noted: active = inhibition above about 30%; inactive = the rest.

SMILES	Cav32 inh	PostGolgi yeast	sEH act	PostGolgi ctrl	sEH inh
O=C1c2cccc3c(N4CCCCC4)ccc(c23)C(=O)N1CCO	-6.12*	13.4	0.1	13.0	2.2
CCOc1ccccc1-n1c(SCC(=O)Nc2nccs2)nnc1-c1ccoc1C	-7.2*	-6.1	-0.6	19.4	2.1
Cc1c(NC(=O)COC(=O)Cc2ccc(Cl)cc2)c(=O)n(-c2ccccc2)n1C	0.919	1.7	·	10.0	·
Cc1ccc(NC(=O)/C(=C\c2ccccc2)NC(=O)/C=C/c2ccccc2)cc1	-4.91*	-0.6	-8.4	6.2	6.6
Cc1noc(C)c1COC(=O)c1ccccc1Sc1ccccc1C#N	-3.52	-8.3	0.8	30.3*	0.4
N=C1/C(=C\c2ccc(OCc3ccccc3)cc2)C(=O)N=C2SC(N3CCCC3)=NN12	-0.0782	·	·	·	·
CCCC(=O)C1=C(O)C(C(=O)OC)C(C)(C)CC1=NC(C)(C)C (centres undefined)	4.05*	7.3	17.2	18.4	-19.5
Cc1cc(Nc2cccc(F)c2)nc(-c2ccccc2O)n1	0.0235	5.8	9.8	15.4	-8.4
Cc1ccnc(SCC(=O)n2c3c(c4ccccc42)CC(C)CC3)n1 (centres undefined)	-0.482	-4.9	14.3	34.8*	-12.3
C=CCNC(=O)COC(=O)c1cc(S(=O)(=O)N2CCOCC2)ccc1N1CCCCC1	1.58	3.8	-3.6	5.4	4.9
CN1/C(=C/C(=O)c2nc(S(C)(=O)=O)ncc2Cl)C(C)(C)c2ccccc21	1.01	15.7	13.0	60.0*	-13.6
Cc1cc(C)c(C#N)c(SCC(=O)c2ccc(Cl)cc2Cl)n1	0.0613	-3.0	-8.6	5.0	10.1
N#Cc1nc(-c2cccs2)oc1NCCc1ccccc1	-3.89	0.2	6.4	34.5*	-8.3
CC(=O)N(Cc1ccc(F)cc1)C1=C(NCCc2ccccc2)C(=O)c2ccccc2C1=O	-2.74	20.8	-10.0	31.4*	7.4
O=C(CN(Cc1ccccc1F)C(=O)Cn1nnc(-c2cccs2)n1)NC1CCCCC1	-6.31*	5.1	-10.6	0.1	13.7
c1coc(-c2nn3c(Cn4nnc5ccccc54)nnc3s2)c1	-0.226	0.0	4.9	9.0	-1.9
Cc1sc(NC(=O)c2ccco2)c(C(c2cccnc2)N2CCN(C)CC2)c1C (centres undefined)	1.07	-3.9	·	15.4	·
COc1cccc(NC(=O)CN2CCN(c3ccccc3F)CC2)c1	·	-7.9	-4.8	32.1*	1.5
CN(c1ccccc1)c1nc(N2CCCC2)nc(-n2ccnc2)n1	-2.83	104.5*	-3.5	90.5*	5.3
O=C(N/N=C\c1ccc(COc2ccc([N+](=O)[O-])cc2)o1)c1cccc(Cl)c1	-7.56*	-8.1	-47.1	6.3	48.2
CC(C)Cc1[nH]c(=O)c(C#N)c2c1CCCC2	0.889	-9.7	13.3	7.4	-9.3
CCOC(=O)c1cccc(NC(=O)CSc2nnc(COc3ccccc3C)o2)c1	0.872	-2.3	2.2	3.6	-0.1
CCN(CC)CCNCc1ccc(-c2ccc(Cl)cc2)o1	1.15	1.3	·	10.9	·
CCN(CC)C(=O)CSc1nc2c(sc(=S)n2Cc2ccco2)c(=O)n1-c1ccccc1	-2.7	6.9	17.9	11.1	-14.6
Cc1ccc(NC(=O)c2ccc(Cl)c(N3C(=O)C=CC3=O)c2)cc1	0.938	-6.6	-69.4	3.9	70.7
SMILES	Cav32 inh	PostGolgi yeast	sEH act	PostGolgi ctrl	sEH inh
Cc1nn(C)c(C)c1CN(C)C(=O)c1cnn2c1NC(c1ccccc1)CC2C(F)(F)F (centres undefined)	0.522	0.3	10.9	9.3	-11.8
CC(C)(C)NC(=O)C(c1ccccn1)N(C(=O)C1CSC(=O)C1)c1ccc(F)cc1 (centres undefined)	0.918	-1.7	1.2	6.4	0.5
COc1ccc(-c2nc(CSCC(=O)N3CCN(C(=O)c4ccco4)CC3)c(C)o2)cc1OC	0.277	-6.7	4.6	-3.6	-2.3
Cn1c2c(c(=O)n(C)c1=O)C(C(F)(F)F)(C(F)(F)F)N=C(c1ccccc1Cl)N2	3.03	31.0*	12.2	21.0	-8.9
CC(=O)Nc1ccc(-c2nnc(SCc3c(C)cc(C)cc3C)n2C)cc1	0.615	-11.2	9.2	0.7	-6.9
CCNC(=S)NNC(=O)c1ccc(OC(F)F)cc1	0.173	-1.4	-14.0	2.1	15.1
CC1Cc2ccccc2N1C(=O)CN1CCC(n2nnc3cc(C(F)(F)F)ccc32)CC1 (centres undefined)	-9.54*	2.4	3.6	14.5	-2.8
CS(=O)(=O)Nc1ccccc1C(=O)N1CCN(c2ccccc2)CC1	·	5.6	6.5	-4.2	-4.4
CCOC(=O)c1cnc(SCc2ccc(C(C)(C)C)cc2)nc1N	-7.2*	-7.3	-12.3	2.2	10.5
CC1CC(=O)C2=C(C1)Nc1ncnn1C2c1ccccc1 (centres undefined)	0.734	0.8	0.5	47.9*	-0.2
CCC(C(=O)NC1CCCC1)N(C(=O)Cn1nnc(-c2ccc(OC)c(OC)c2)n1)C1CCCCC1 (centres undefined)	-0.177	0.3	-2.7	0.9	3.6
CC(=O)Nc1sc2c(c1C(=O)N1CCOCC1)CCCCC2	1.07	10.7	-4.9	-4.4	9.9
CCC(Oc1ccccc1)C(=O)Nc1nnc(C(F)(F)F)s1 (centres undefined)	-1.26	8.4	-4.2	48.2*	6.7
COc1ccc(-c2cc(C(=O)Nc3c(C)nn(Cc4ccc(Cl)cc4)c3C)no2)cc1	-4.63*	-2.3	10.9	-2.0	-11.2
CCc1ccc(OCC(O)CN2CCN(c3ccccc3)CC2)cc1 (centres undefined)	-0.569	6.5	10.5	32.6*	-9.9
COc1cccc(NC(=O)CSc2nnc(-c3ccoc3C)n2-c2ccccc2)c1	-6.17*	5.2	7.3	12.3	-13.6
COc1ccccc1OCc1nnc(SCC(=O)c2cc(Cl)ccc2OC)o1	-0.63	9.8	-9.3	32.0*	9.4
Cc1cc(Cl)ccc1OCc1n[nH]c(=S)n1C1CCCCC1	-0.745	99.4*	-36.2	96.2*	38.4
Cc1cccc(N2CCN(C(=O)CCCOc3ccccc3)CC2)c1C	-7.67*	16.0	·	33.5*	·
Cc1occc1C(=O)Nc1cccc(C(=O)NCc2ccccc2)c1	-3.8*	-1.8	-9.7	22.0	9.9
COC(=O)c1cc(NCc2ccc3c(c2)OCO3)ccc1N1CCOCC1	-0.555	-7.5	·	6.8	·
CCC1(C)Cc2ccccc2-c2nc(-c3ccccc3)oc(=O)c21 (centres undefined)	-1.38	-1.7	9.3	8.8	-9.9
FC(F)C(F)(F)C(F)(F)C(F)(F)c1cc(-c2ccccc2)n[nH]1	-1.8	1.0	·	46.4*	·
O=C(CN1CCN(c2ccc(F)cc2)CC1)Nc1cc(C(F)(F)F)ccc1Cl	·	-3.7	-0.7	47.6*	2.1
CCCc1nnc(NC(=O)COC(=O)c2cc(C)nc3ccccc23)s1	-4.34	-1.8	-14.2	8.3	14.8
COC(=O)[C@@](C)(O)C1(C(=O)SC(C)(C)C)CC1	0.572	·	·	·	·
CCCCn1c(=O)n(Cc2cccc(F)c2)c(=O)c2c1ncn2Cc1ccco1	-4.34	-10.2	-9.3	39.1*	8.1
CNC(=O)CSCc1cnn(-c2ccccc2)c1-n1cccc1	1.21	21.3	-6.1	-3.5	4.9
Cc1ccc(Nc2[nH]c(=O)c3ccccc3c2C(=O)c2ccccc2)cc1	0.409	·	·	·	·

Screens from PubChem BioAssay.
